High-throughput results from PubChem BioAssay.
This is a sample that favours compounds with a hit; in the whole collection about 6% have one here.
D3 antag: D3 dopamine receptor (human) antagonism. AID 652054. P35462. D3R cells, DiscoveRx beta-arrestin luminescence, antagonist mode; stronger effect = lower value. 360,000 compounds, 2.5% hits. max response, negative = inhibition, %; in the data active = max response below about -50%; inconclusive = no clear call, values can overlap the other calls
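Cells expressing the human receptor were seeded at 1500 cells/well, incubated overnight at 37 degrees C in 5% CO2, then exposed to library compounds with dopamine controls for 90 minutes at 37 degrees C before luminescent detection.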
D1 PAM: human D1 dopamine receptor positive modulation; P21728; HEK293 TREx D1 cells, calcium flux, dopamine EC20 potentiation; potentiation, % at 10 µM; 360,000 compounds, 0.036% hits; AID 504651; in the data active = potentiation above about 30%
Target sequence (P21728 whole entry, looked up): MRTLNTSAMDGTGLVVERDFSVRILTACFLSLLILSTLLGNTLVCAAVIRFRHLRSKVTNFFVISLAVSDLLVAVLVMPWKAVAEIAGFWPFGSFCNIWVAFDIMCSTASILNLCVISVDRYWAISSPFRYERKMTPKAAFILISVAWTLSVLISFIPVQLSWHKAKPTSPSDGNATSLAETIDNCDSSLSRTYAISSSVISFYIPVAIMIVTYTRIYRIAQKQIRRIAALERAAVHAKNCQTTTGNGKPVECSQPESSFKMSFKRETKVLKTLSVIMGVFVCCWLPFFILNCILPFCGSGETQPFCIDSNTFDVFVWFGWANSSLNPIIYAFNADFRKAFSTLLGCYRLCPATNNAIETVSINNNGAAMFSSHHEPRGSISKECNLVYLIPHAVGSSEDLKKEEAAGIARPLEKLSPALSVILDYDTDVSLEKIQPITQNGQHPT
DRD3 agonist: agonists of human D3 dopamine receptor | 410,000 compounds, 0.58% hits | max activation, % | P35462 | AID 652048 | D3R DiscoveRx beta-arrestin cells, luminescence, 90 min; in the data active = max activation above about 30%
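Agonist mode: compounds and dopamine controls were applied to plated cells for 90 min at 37 degrees C after an overnight attachment at 1500 cells/well. Luminescent read-out followed 30 - 60 minutes at room temperature with DiscoveRx detection reagent.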
D1 ag: activates the human D1 dopamine receptor; HEK293 T-REx D1 cells, calcium flux, agonist mode; activation, % at 2 µM; 360,000 compounds, 1% hits; in the data active = activation above about 30%
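Agonism was scored from calcium flux recorded over 180 s (1 read/s) after pintool compound addition, following a 10-cycle baseline. Cells were inducible force-coupled HEK293 TREx D1, plated overnight at 30 C and loaded with no-wash calcium dye.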
D1 antag: human D1 dopamine receptor antagonism; P21728; HEK293 TREx D1 cells, calcium flux, dopamine EC80; stronger effect = lower value; activity change, negative = inhibition, % at 10 µM; 360,000 compounds, 3.2% hits; AID 504652; in the data active = activity change below about -30%
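Tetracycline-induced HEK293 Trex D1 cells, force-coupled to calcium, dye-loaded; compounds added and read 180 s, then EC80 dopamine added and calcium flux tracked kinetically another 180 s.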
A number is an active result; i = inactive; ? = inconclusive; nt = not tested or not shown.

SMILES | D3 antag | D1 PAM | DRD3 agonist | D1 ag | D1 antag
CCOC(=O)c1c(NC(=O)c2cc(-c3ccc(Br)cc3)on2)sc(C)c1C | nt | i | i | i | i
O=c1c2ccccc2n(Cc2ccccc2F)c(=O)n1-c1cccc(F)c1 | nt | i | i | i | i
CCCN1CC=C2C(C#N)=C(N)C(C#N)(C#N)C(c3cccc(OC)c3OC)C2C1 (centres undefined) | ? | i | i | 34 | i
CCCc1cc(C(=O)Nc2ccc(C(=O)c3ccc(C)cc3)cc2)n(C)n1 | i | i | i | i | -34.9
Cc1cc(C(=O)N2CCN(c3ccc([N+](=O)[O-])cc3)CC2)n[nH]1 | i | i | i | i | -32
Cc1noc(C)c1C(=O)OCC(=O)N(C)C1CCS(=O)(=O)C1 (centres undefined) | i | i | i | i | -80
Cn1cc(CN2CCC(n3nccc3NC(=O)c3ccccc3Cl)CC2)c2ccccc21 | -52 | i | i | i | i
COc1cccc(NC(=O)COC(=O)Cn2c(C)csc2=O)c1 | i | nt | i | i | -93.8
Cc1cccc(N2CCN(S(=O)(=O)c3c(C(=O)N4CCC(C)CC4)c(C)n(C)c3C)CC2)c1C | nt | i | i | i | i
COc1ccccc1CNC(=O)Cc1ccc(C)cc1 | i | i | i | i | i
COc1cc(CNCc2ccc(OC)cc2OC)cc(OC)c1 | i | i | i | i | i
CCN1CCN(Cc2ccc(NC(=O)c3cc(NC(=O)c4cc(C)on4)cc(OC)c3)cc2C(F)(F)F)CC1 | ? | i | i | i | i
CC(C)CC(=O)n1nc(-c2ccco2)nc1NCc1ccc(Cl)cc1 | nt | i | i | i | i
O=C(CN1CCCC1)Nc1ccc(Br)cc1 | i | i | i | i | i
COc1ccc(CNC(=O)C(C)OC(=O)c2cccn2C)cc1 (centres undefined) | i | i | i | i | i
O=C(NCc1ccccc1)C(=O)Nc1c2c(nn1-c1ccccc1)CSC2 | nt | i | i | i | nt
CC1CCN(CCCOc2ccc(OCc3ccccc3)cc2)CC1 | -70 | i | i | 76 | -40
O=C(Nc1ccc(C(=O)O)cc1)Nc1ccc([N+](=O)[O-])cc1 | i | i | i | i | i
O=C(Nc1ccc(OC(F)(F)F)cc1)c1nc2ccccc2nc1N1CCCCC1 | nt | i | i | i | i
CCN1CCc2c(sc(NC(=O)Cc3ccccc3)c2C(=O)OC)C1 | -103 | i | i | i | i
CCn1cc(C(=O)N2CCN(c3ccccc3OC)CC2)c(=O)c2cc(S(=O)(=O)N3CCC(C)CC3)ccc21 | nt | i | i | i | i
Clc1ccccc1CNCCCSc1nnnn1-c1ccccc1 | nt | i | i | 31.4 | i
Cc1cccc(NC(=O)CCN2CCCCC2)c1 | i | i | i | i | i
CCC1=C(c2ccc(C)cc2)S(=O)(=O)N=C1N1CCC(C(=O)NCc2ccc(C)cc2)CC1 | nt | i | i | i | -39
CCO[C@@H]1OC(C(=O)N2CCOCC2)=C[C@H](C2CC2)[C@H]1CCCO | i | i | i | i | i
SMILES | D3 antag | D1 PAM | DRD3 agonist | D1 ag | D1 antag
Cc1cc2c(s1)c1cnn(Cc3ccc(C)c(F)c3)c(=O)c1n2C | nt | i | nt | i | i
CC(C)C[C@H]1CN([C@@H](CC(C)C)CN2CCCC2CN2C(=S)NC[C@@H]2Cc2ccccc2)C(=S)N1CC1CCCCC1 (some centres undefined) | -112 | nt | i | nt | nt
CCN(CC)S(=O)(=O)c1cccc(NC(=O)COc2ncnc3sccc23)c1 | -63 | i | i | i | i
COc1cccc(OC)c1OCCN1CCC(C(=O)NC(c2ccc3c(c2)OCO3)c2ccccn2)CC1 (centres undefined) | -78 | nt | i | nt | nt
O=C(C1=C[C@@H](c2ccc(Br)cc2)C[C@@H](OCCCCO)O1)N1CCOCC1 | i | i | i | i | -70
CC(=O)Nc1ccccc1NC(=O)C/C(C)=N/NC(=O)c1ccc([N+](=O)[O-])c(Cl)c1 | -58.0 | i | i | i | i
c1ccc(Cc2nnc3sc(-c4ccncc4)nn23)cc1 | i | i | i | i | -33.0
Cc1cc2c(C)cc(=O)oc2c2c1NCCC2 | i | i | i | i | i
COc1ccc(N2CCN(c3nc(NCCc4ccc(OC)c(OC)c4)nc(OC)n3)CC2)cc1 | i | i | 38 | i | i
COc1ccccc1NS(=O)(=O)c1cccc(NC(=O)Nc2ccccc2)c1 | i | i | i | i | -33
CCc1nc2c(OCc3ccc(Cl)cc3)cccn2c1N(C)C(=O)c1ccco1 | -51 | nt | i | nt | nt
O=C(O)c1cccc(NS(=O)(=O)c2ccc3c(c2)OCCCO3)c1 | i | i | i | i | i
COc1cc(CNCCc2ccccc2)cc(Cl)c1OCc1ccccc1 | i | i | i | 40.1 | i
CCOc1ccccc1CN1CCc2nc(Nc3ccc4c(c3)OCCO4)ncc2C1 | nt | i | i | i | i
CCN(CC)CCNC(=O)C1c2cc(OC)c(OC)cc2C(=O)N(C)C1c1cccs1 (centres undefined) | -97.5 | i | i | i | i
COc1ccc(CCNC(=O)CC2SC(=NCc3ccccc3OC)NC2=O)cc1 (centres undefined) | i | i | i | i | i
O=C(NCc1ccccc1Cl)C1CCCN(S(=O)(=O)c2cnc[nH]2)C1 (centres undefined) | i | nt | i | i | -44.2
NS(=O)(=O)c1ccc(CCNC(=O)c2ccc3ccccc3n2)cc1 | i | i | i | i | -31
Cc1cc(C)cc(NC(=O)/C=C/c2ccc([N+](=O)[O-])s2)c1 | i | i | i | i | i
Cc1cc2oc(C(=O)N(Cc3ccc(N(C)C)cc3)CC3CCCO3)c(C)c2cc1Cl (centres undefined) | nt | i | i | i | i
CC(O)C(O)C(O)C(O)C1NCCS1 (centres undefined) | ? | i | i | i | -65.9
CCC1CN(C(=O)N2CCC(C(=O)NCc3cccc(C)c3)CC2)c2ccccc2O1 (centres undefined) | nt | i | i | i | -32
Cc1ccc(-c2nc(S(=O)(=O)c3ccc(C)cc3)c(N3CCCCC3)o2)cc1 | nt | i | i | i | i
O=C(COc1ccc2ccc(=O)oc2c1)NC1CCCC1 | i | i | i | i | i
COc1ccc(C(C)(NC(C)=O)c2nc(-c3ccccc3OC)cs2)cc1 (centres undefined) | -88 | nt | i | nt | nt
SMILES | D3 antag | D1 PAM | DRD3 agonist | D1 ag | D1 antag
COc1ccc(OC)c(CNC(=O)C2CCCN(c3ncnc4c3nc3n4CCCCC3)C2)c1 (centres undefined) | i | i | i | i | -33
Cc1cc(-c2c(C)[nH]n(-c3ccc(Cl)cc3)c2=O)n[nH]1 | -60 | i | i | i | i
Cc1cccc(-n2c(O)c(C=Nc3ccc(O)cc3)c3ccccc3c2=O)n1 | i | i | i | i | i
CN1CCN(/N=C/c2ccc(-c3ccc([N+](=O)[O-])cc3Cl)o2)CC1 | i | i | i | 52 | i
N#Cc1c(-c2ccccc2)[nH]c(=S)[nH]c1=O | -60 | i | i | i | i
Cc1ccc(Cl)cc1NS(=O)(=O)c1ccc(-n2cccn2)cc1 | i | i | i | i | -30.2
COc1ccc(CCNC(=O)c2cc3c(=O)oc4ccc(C)cc4c3s2)cc1OC | nt | i | i | i | i
CN(C)c1ccc(CNC(=O)c2cc(S(=O)(=O)N3CCCC3)cn2C)cc1 | i | i | i | i | i
CC(C)(C)C1CCc2c(C(=O)NNC(=O)/C=C/C(=O)O)csc2C1 (centres undefined) | i | i | i | i | -32
